Source: PubChem BioAssay AID1159580 (chemical genetic matrix, 2015)
“And” between values parts separate entries of the source, which are not always exact repeats. Equal entries are not always repeated. Out of some 5,500 compounds screened, about 2,000 (36%) were called active. Roughly 18% stayed inconclusive and do not appear here. Cut-off read from the data, not from the text of the source: active = normalized growth mostly below about 0.91 (no sharp cut-off); inconclusive = no clear call, values can overlap the other calls; inactive = mostly above about 0.92. This is one part of the list.

Assay: chemical genetic growth profiling, strain panel (AID 1159580);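 note: tested at 20 µM; growth read once vehicle control cultures reached saturation at 30 °C; 1 = growth at the plate median or of vehicle wells; lower values mean less growth of the strain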
Settings: S. cerevisiae deletion strains, growth OD

Measured: normalized growth

COC1(C)CCC2OC2(C)CCC2C1CC2(C)C (centres undefined)
inactive: locus YAL013W, strain DEP1, stronger effect = lower value 1 | locus YAL021C, strain ccr4, stronger effect = lower value 1 | locus YAL026C, strain drs2, stronger effect = lower value 1.03 | locus YAL030W, strain snc1, stronger effect = lower value 1.01 | locus YBL061C, strain skt5, stronger effect = lower value 1.01 | locus YBR009C, strain hhf1, stronger effect = lower value 0.991 | locus YBR021W, strain FUR4, stronger effect = lower value 1.02 | locus YBR023C, strain chs3, stronger effect = lower value 1 | locus YBR171W, strain sec66, stronger effect = lower value 1.02 | locus YBR229C, strain ROT2, stronger effect = lower value 1.01 | locus YBR231C, strain swc5, stronger effect = lower value 1.02 | locus YBR279W, strain paf1, stronger effect = lower value 0.998 | locus YCL011C, strain gbp2, stronger effect = lower value 1.01 | locus YCL016C, strain dcc1, stronger effect = lower value 1 | locus YCL029C, strain bik1, stronger effect = lower value 0.998 | locus YCL061C, strain MRC1, stronger effect = lower value 1 | locus YCL069W, strain vba3, stronger effect = lower value 1.02 | locus YCR088W, strain abp1, stronger effect = lower value 1.01 | locus YDL005C, strain med2, stronger effect = lower value 1.01 | locus YDL035C, strain GPR1, stronger effect = lower value 1.01 | locus YDL040C, strain nat1, stronger effect = lower value 1.01 | locus YDL074C, strain BRE1, stronger effect = lower value 1.01 | locus YDL101C, strain DUN1, stronger effect = lower value 1.02 | locus YDL134C, strain PPH21, stronger effect = lower value 1.04 | locus YDL185W, strain tfp1, stronger effect = lower value 1.01 | locus YDL192W, strain arf1, stronger effect = lower value 0.99 | locus YDR001C, strain nth1, stronger effect = lower value 1.01 | locus YDR069C, strain doa4, stronger effect = lower value 1.01 | locus YDR101C, strain arx1, stronger effect = lower value 0.993 | locus YDR137W, strain rgp1, stronger effect = lower value 1 | locus YDR150W, strain NUM1, stronger effect = lower value 0.98 | locus YDR159W, strain sac3, stronger effect = lower value 0.997 | locus YDR162C, strain NBP2, stronger effect = lower value 0.995 | locus YDR195W, strain ref2 1.02 | locus YDR297W, strain sur2, stronger effect = lower value 0.997 | locus YDR318W, strain mcm21, stronger effect = lower value 1.01 | locus YDR334W, strain swr1, stronger effect = lower value 1.02 | locus YDR335W, strain msn5, stronger effect = lower value 1.02 | locus YDR388W, stronger effect = lower value 1.01 | locus YDR392W, strain spt3, stronger effect = lower value 0.818 | locus YDR502C, strain sam2, stronger effect = lower value 1.04 | locus YEL003W, strain gim4, stronger effect = lower value 1.01 | locus YEL037C, strain rad23, stronger effect = lower value 1.01 | locus YEL061C, strain CIN8 (second series), stronger effect = lower value 1.02 | locus YER015W, strain faa2, stronger effect = lower value 1 | locus YER016W, strain bim1, stronger effect = lower value 1.01 | locus YER110C, stronger effect = lower value 1.02 | locus YER111C, strain swi4, stronger effect = lower value 1 | locus YER155C, strain BEM2 (second series), stronger effect = lower value 0.995 | locus YER155C, strain BEM2, stronger effect = lower value 0.996 | locus YER167W, strain BCK2, stronger effect = lower value 0.997 | locus YFR010W, strain ubp6, stronger effect = lower value 1.03 | locus YGL078C, strain dbp3, stronger effect = lower value 1.05 | locus YGL086W, strain mad1, stronger effect = lower value 1 | locus YGL167C, strain pmr1, stronger effect = lower value 1.01 | locus YGL173C, strain kem1, stronger effect = lower value 1.01 | locus YGL227W, strain vid30, stronger effect = lower value 1.01 | locus YGL240W, strain doc1, stronger effect = lower value 1 | locus YGL248W, strain PDE1, stronger effect = lower value 1.05 | locus YGL253W, strain hxk2, stronger effect = lower value 1.01 | locus YGR078C, strain PAC10, stronger effect = lower value 1.05 | locus YGR135W, strain pre9, stronger effect = lower value 1.06 | locus YGR252W, strain gcn5, stronger effect = lower value 1.03 | locus YHR013C, strain ard1, stronger effect = lower value 1.03 | locus YHR027C, strain rpn1, stronger effect = lower value 1.02 | locus YHR030C, strain SLT2, stronger effect = lower value 1.01 | locus YHR079C, strain IRE1 (second series), stronger effect = lower value 1 | locus YHR079C, strain IRE1, stronger effect = lower value 1.04 | locus YHR094C, strain hxt1, stronger effect = lower value 1.01 | locus YHR129C, strain ARP1, stronger effect = lower value 1.01 | locus YHR142W, strain chs7, stronger effect = lower value 1.03 | locus YHR200W, strain rpn10, stronger effect = lower value 1.02 | locus YIL066C, strain RNR3, stronger effect = lower value 1 | locus YIL073C, strain SPO22, stronger effect = lower value 1.06 | locus YIL125W, strain kgd1, stronger effect = lower value 0.981 | locus YIR030C, strain dcg1, stronger effect = lower value 0.999 | locus YJL092W, strain hpr5, stronger effect = lower value 1.01 | locus YJL095W, strain BCK1 (second series), stronger effect = lower value 1.01 | locus YJL095W, strain BCK1, stronger effect = lower value 1.11 and 1.04 | locus YJL115W, strain asf1, stronger effect = lower value 1.01 | locus YJL129C, strain trk1, stronger effect = lower value 1.01 | locus YJL134W, strain LCB3, stronger effect = lower value 1.01 | locus YJL154C, strain vps35, stronger effect = lower value 1.02 | locus YJL164C, strain tpk1, stronger effect = lower value 1.01 | locus YJL166W, strain qcr8, stronger effect = lower value 1.02 | locus YJL168C, strain set2, stronger effect = lower value 0.988 | locus YJL187C, strain SWE1 (second series), stronger effect = lower value 1.05 | locus YJL187C, strain SWE1, stronger effect = lower value 1 | locus YJR043C, strain POL32, stronger effect = lower value 0.99 | locus YJR066W, strain TOR1, stronger effect = lower value 0.962 | locus YKL009W, strain mrt4, stronger effect = lower value 1.04 | locus YKL068W, stronger effect = lower value 1 | locus YKL085W, strain MDH1 (second series), stronger effect = lower value 1 | locus YKL085W, strain MDH1, stronger effect = lower value 1 | locus YKL160W, strain elf1, stronger effect = lower value 1 | locus YKL190W, strain CNB1, stronger effect = lower value 1 | locus YKR001C, strain vps1, stronger effect = lower value 1.02 | locus YKR026C, strain gcn3, stronger effect = lower value 1.01 | locus YKR091W, strain srl3, stronger effect = lower value 1.01 | locus YLL001W, strain dnm1, stronger effect = lower value 0.989 | locus YLL026W, stronger effect = lower value 0.991 | locus YLL041C, strain sdh2, stronger effect = lower value 1.02 | locus YLR027C, strain aat2, stronger effect = lower value 0.993 | locus YLR039C, strain RIC1, stronger effect = lower value 1.06 | locus YLR058C, strain SHM2, stronger effect = lower value 1.03 | locus YLR102C, strain apc9, stronger effect = lower value 0.997 | locus YLR113W, strain HOG1, stronger effect = lower value 1.03 | locus YLR221C, strain rsa3, stronger effect = lower value 1.01 | locus YLR258W, strain gsy2, stronger effect = lower value 1.01 | locus YLR262C, strain YPT6 (second series), stronger effect = lower value 0.979 | locus YLR262C, strain YPT6, stronger effect = lower value 1.07 | locus YLR268W, strain sec22, stronger effect = lower value 0.983 | locus YLR320W, strain mms22, stronger effect = lower value 1 | locus YLR342W, strain FKS1, stronger effect = lower value 1 | locus YLR357W, strain rsc2, stronger effect = lower value 1.02 | locus YLR370C, strain arc18, stronger effect = lower value 1 | locus YLR371W, strain rom2, stronger effect = lower value 1.01 | locus YLR384C, strain iki3, stronger effect = lower value 1 | locus YLR418C, strain cdc73, stronger effect = lower value 1.04 | locus YML016C, strain PPZ1, stronger effect = lower value 1.02 | locus YML032C, strain rad52, stronger effect = lower value 1 | locus YML120C, strain ndi1, stronger effect = lower value 1.01 | locus YML124C, strain tub3, stronger effect = lower value 1 | locus YMR058W, strain fet3, stronger effect = lower value 1.01 | locus YMR078C, strain ctf18, stronger effect = lower value 1.01 | locus YMR125W, strain sto1, stronger effect = lower value 0.997 | locus YMR129W, stronger effect = lower value 1.01 | locus YMR205C, strain PFK2, stronger effect = lower value 0.981 | locus YMR223W, strain ubp8, stronger effect = lower value 1.01 | locus YMR231W, strain pep5, stronger effect = lower value 1 | locus YMR307W, strain GAS1, stronger effect = lower value 1.02 | locus YNL067W, strain RPL9B, stronger effect = lower value 1.04 | locus YNL071W, strain lat1, stronger effect = lower value 1.01 | locus YNL153C, strain GIM3, stronger effect = lower value 1.04 | locus YNL183C, strain NPR1, stronger effect = lower value 0.972 | locus YNL209W, strain ssb2, stronger effect = lower value 1.01 | locus YNL233W, strain BNI4, stronger effect = lower value 1.06 | locus YNL248C, strain rpa49, stronger effect = lower value 1.02 | locus YNL250W, strain rad50, stronger effect = lower value 1.03 | locus YNL271C, strain bni1, stronger effect = lower value 1.01 | locus YNL298W, strain CLA4, stronger effect = lower value 1.02 | locus YNL307C, strain MCK1, stronger effect = lower value 1.01 | locus YNL322C, strain KRE1 (second series), stronger effect = lower value 1.01 | locus YNR049C, strain mso1, stronger effect = lower value 1.01 | locus YNR052C, strain pop2, stronger effect = lower value 1.03 | locus YOL012C, strain htz1 1.84 | locus YOL147C, strain pex11, stronger effect = lower value 1.01 | locus YOR001W, strain rrp6, stronger effect = lower value 1.02 | locus YOR061W, strain CKA2, stronger effect = lower value 1.01 | locus YOR069W, strain VPS5, stronger effect = lower value 1.01 | locus YOR070C, strain gyp1, stronger effect = lower value 1.02 | locus YOR080W, strain dia2, stronger effect = lower value 1 | locus YOR083W, strain WHI5, stronger effect = lower value 0.996 | locus YOR106W, strain vam3, stronger effect = lower value 1.01 | locus YOR136W, strain idh2, stronger effect = lower value 1.01 | locus YOR144C, strain elg1, stronger effect = lower value 0.994 | locus YOR184W, strain ser1, stronger effect = lower value 0.976 | locus YOR231W, strain MKK1, stronger effect = lower value 1.07 | locus YOR265W, strain rbl2, stronger effect = lower value 1.02 | locus YOR270C, strain vph1, stronger effect = lower value 1.15 | locus YOR290C, strain snf2, stronger effect = lower value 1.02 | locus YOR316C, strain cot1, stronger effect = lower value 1.01 | locus YPL051W, strain arl3, stronger effect = lower value 0.976 | locus YPL055C, strain LGE1, stronger effect = lower value 1 | locus YPL078C, strain atp4, stronger effect = lower value 1.01 | locus YPL106C, strain sse1, stronger effect = lower value 1.01 | locus YPL240C, strain hsp82, stronger effect = lower value 1.01 | locus YPL241C, strain CIN2, stronger effect = lower value 0.993 | locus YPL256C, strain CLN2, stronger effect = lower value 1.03 | locus YPR119W, strain clb2, stronger effect = lower value 1 | locus YPR141C, strain kar3, stronger effect = lower value 1.02 | locus YPR163C, strain tif3, stronger effect = lower value 1 | locus YPR167C, strain met16, stronger effect = lower value 1.01 | strain wtn01, stronger effect = lower value 0.986
